Assay outcomes from PubChem.
PKA-R2B act – PKA-R2B complex activation; AID 504700; PKA-R2B holoenzyme dissociation, Cy5-IP20 fluorescence polarization; R2B truncated from residue 108, S112A mutant; 0% DMSO only, 100% 113 µM cGMP; P22694+P31323; 340,000 tested, 0.079% active; activation, % at 11.4 µM;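 active = activation above a cutoff set at the mean over all compounds plus 3 SD, cut at about 18% in these data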;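 also: higher means more holoenzyme dissociation and a rise in polarization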
Neddylation inh – inhibitors of human cullin neddylation | P61081+Q13564 | TR-FRET cullin neddylation, biochemical | inhibition, % at 25 µM | 360,000 tested, 0.58% active; in the data active = inhibition above about 36%
Target sequence (P61081 whole entry, looked up): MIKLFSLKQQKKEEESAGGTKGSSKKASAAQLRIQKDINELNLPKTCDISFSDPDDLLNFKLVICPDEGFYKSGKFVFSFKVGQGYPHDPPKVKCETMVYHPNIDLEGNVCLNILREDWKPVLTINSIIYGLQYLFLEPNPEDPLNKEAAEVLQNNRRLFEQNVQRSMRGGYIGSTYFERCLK
Target sequence (Q13564 whole entry, looked up): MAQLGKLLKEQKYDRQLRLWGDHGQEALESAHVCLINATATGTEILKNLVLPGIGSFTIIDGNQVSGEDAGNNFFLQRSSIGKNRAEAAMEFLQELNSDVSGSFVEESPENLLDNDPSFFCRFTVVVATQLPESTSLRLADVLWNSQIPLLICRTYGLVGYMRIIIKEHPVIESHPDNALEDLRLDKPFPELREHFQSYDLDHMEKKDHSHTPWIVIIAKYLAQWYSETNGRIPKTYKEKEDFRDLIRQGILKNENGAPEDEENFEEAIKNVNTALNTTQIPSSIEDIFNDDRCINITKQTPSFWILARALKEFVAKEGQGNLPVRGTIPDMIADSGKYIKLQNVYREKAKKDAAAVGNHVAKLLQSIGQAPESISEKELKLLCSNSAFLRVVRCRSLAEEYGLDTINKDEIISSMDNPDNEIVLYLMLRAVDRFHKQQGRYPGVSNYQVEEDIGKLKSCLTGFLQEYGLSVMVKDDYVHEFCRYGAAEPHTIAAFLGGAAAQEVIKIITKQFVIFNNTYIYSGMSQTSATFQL
PKA-R1A act – activators of PKA-R1A complex; P00514+P68181; PKA-R1A dissociation, Cy5-IP20 fluorescence polarization; scaled: DMSO 0%, 113 µM cGMP 100%; activation, % at 11.4 µM; 340,000 tested, 0.083% active; AID 504707;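 active = percent activation above the mean of all tested compounds plus 3 SD, cut at about 19% in these data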;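 also: higher means more PKAc released from R1A so a rise in polarization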
Rpn11 block – blocks the human proteasome subunit Rpn11; O00487; human 26S proteasome, Ub4-pepOG fluorescence polarization; 20S core pre-blocked with epoxomicin; calls only at 20 µM; 360,000 tested, 0.59% active;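 active = inhibition at 20 µM, scaled to each plate's controls, above about 33%, limit read from the data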
Neddyl conf – cullin neddylation inhibition, confirmation; shares compounds with Neddylation inh; TR-FRET cullin neddylation biochemical assay; calls only at 25 µM; 1,800 tested, 13% active; in the data active = inhibition above about 40%;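 also: neddylation substrate is the cullin 1 ring ligase complex with SKP2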
Large screens that a line does not name were inactive (follow-up assays come after a bar, where shown). This is a sample that favours compounds with a hit; in the whole collection about 1.3% have one here.

O=C(CC(=O)Nc1ccccc1[N+](=O)[O-])Nc1ccccc1[N+](=O)[O-]	none
CCN(CC)c1ccc(/C=N/NC(=O)CC(C)C)cc1	Neddylation inh 54 | Neddyl conf active
CC1(C)CC(=O)C2=C(C1)OC(N)=C(C#N)C2c1cc2c(cc1[N+](=O)[O-])OCO2 (stereo not drawn)	Neddylation inh 39.3 | Neddyl conf inactive
CC(C)n1ncc2c(C(=O)NCCc3ccc(S(N)(=O)=O)cc3)cc(C3CC3)nc21	Neddylation inh 64.3
CCOC(=O)c1c(NC(=O)C(C)OC(=O)C2=COCCO2)sc2c1CCCC2 (stereo not drawn)	none
COc1ccc(-c2cn3cccnc3n2)cc1NC(=O)C1CCCC1	Neddylation inh 40.2 | Neddyl conf inactive
O=C(Nc1ccccc1C(=O)O)c1ccc2c(c1)C(=O)N(c1cccc([N+](=O)[O-])c1)C2=O	none
CSc1nsc2nc(=O)c(/C=C3\C(C)=Nc4ccc(C)cc43)c(N)n12	none
Cc1ccccc1Cn1nc(C)c(NC(=O)c2cc3nc(-c4ccco4)cc(C(F)(F)F)n3n2)c1C	Neddylation inh 42 | Neddyl conf inactive
CCN(C(=O)COC(=O)/C=C/c1ccc(OC)c(OC)c1)c1c(N)n(Cc2ccccc2)c(=O)[nH]c1=O	none
CC(=O)O[C@H]1C[C@@]2(C)[C@@H](C[C@@H](O)[C@H]3[C@@]4(C)CC[C@@H](O)[C@@H](C)[C@@H]4CC[C@@]32C)/C1=C(\CCC=C(C)C)C(=O)O	none
COC(=O)c1ccc2nc(-c3ccc(F)cc3)c(Cc3ccccc3OC)n2c1	Neddylation inh 52.7 (no result: PKA-R2B act, PKA-R1A act, Rpn11 block) | Neddyl conf inactive
Cc1cccc(-c2n[nH]c(=S)n2/N=C/C=C/c2ccco2)c1	Neddylation inh 59.6 | Neddyl conf inactive
COCCNC(=O)/C(C#N)=C/c1c(N2CCN(c3ccccc3)CC2)nc2c(C)cccn2c1=O	Neddylation inh 58.4 | Neddyl conf inactive
Cc1c(C)c2ccc(OC(C)C(=O)N3C[C@H]4C[C@@H](C3)c3cccc(=O)n3C4)c(C)c2oc1=O (stereo partly drawn)	Neddylation inh 43.7 | Neddyl conf inactive
CC(C)(C)NC(=O)c1cc(-c2ccc3c(c2)OCO3)nc2ccccc12	Neddylation inh 46 | Neddyl conf inactive
Cc1c(CN2CCC(Oc3ccc(C(=O)N4CCCCC4)cc3)CC2)cnn1C	none
CCCc1ccc(-c2cc(C(=O)Nc3ccc([N+](=O)[O-])cn3)c3ccccc3n2)cc1	none
CN(C)c1ccc(/C=N/NC(=O)CCc2nc3ccccc3[nH]2)cc1	Neddylation inh 40.7 | Neddyl conf active
Cc1cccc(OCC(=O)N/N=C/c2ccc(N(C)C)cc2)c1	Neddylation inh 43.4 | Neddyl conf active
CCCOc1ccc(-c2nc(C#N)c(N3CCc4ccccc4C3)o2)cc1	Neddylation inh 49.1 | Neddyl conf inactive
COc1ccc(S(=O)(=O)N2CCOCC2)cc1NC(=O)C1CCN(S(=O)(=O)c2ccc(Cl)cc2)CC1	none
CCN(CC)S(=O)(=O)c1cccc(NC(=O)COc2ccc(C#N)cc2OC)c1	none
CN(C)c1cccc(C(=O)NC2CCCc3ccccc32)c1 (stereo not drawn)	Neddylation inh 47.7 | Neddyl conf inactive
Cc1cc(N2CCOCC2)n2cc(-c3ccc(F)cc3)nc2n1	Neddylation inh 46 | Neddyl conf inactive
Cn1cc(-c2ccc(Cl)cc2)cc(C#N)c1=O	Neddylation inh 46.2 | Neddyl conf inactive
N#Cc1ccc(S(=O)(=O)N2CCC(C(=O)Nc3cccc(C(=O)NC4CC4)c3)CC2)cc1	none
CN(c1ccccc1)S(=O)(=O)c1cccc(NC(=O)c2ccc(Cl)c([N+](=O)[O-])c2)c1	none
Cc1cccc(-c2nc3c(c(SCC(=O)N4CCCC4)n2)COC(C)(C)C3)c1	none
Cn1nc(C(=O)NNC(=O)Cc2ccc(S(=O)(=O)N3CCOCC3)s2)c2ccccc2c1=O	none
COc1ccc(-c2c(C(=O)c3ccc(Br)cc3)[nH]c(N)c2C(=O)c2ccccc2)cc1OC	none (no result: PKA-R2B act, PKA-R1A act, Rpn11 block)
CCn1c(CSc2nc3ccccc3[nH]2)nc2cc(C(=O)O)ccc21	Neddylation inh 47.7
CCOC(=O)c1cc2c(=O)n3ccccc3nc2n(CCOC)c1=NC(=O)c1ccncc1	Neddylation inh 63 | Neddyl conf active
CCN(CC)CCNC(=O)c1cn(CC)c2cc(N3CCN(C)CC3)c(F)cc2c1=O	Neddylation inh 47
CN(C)C(=S)SCC(=O)NC(=O)NC(C)(C)C	none
CCN(CC)c1ccc(/C=N\NC(N)=O)cc1	Neddylation inh 40 | Neddyl conf inactive
CCOC(=O)C1=C(COC(=O)C2CC(=O)N(c3ccccc3F)C2)NC(=O)NC1C (stereo not drawn)	none
Cc1ccc(-c2cc3nc(-c4ccccc4)cc(N)n3n2)cc1	Neddylation inh 44.5 | Neddyl conf inactive
COc1ccc(C(=O)CN2Cc3ccccc3C2=N)cc1	none
N#Cc1ncc(-c2ccc3c(c2)OCCOCCOCCOCCOCCO3)nc1C#N	none
Cc1c(NC(=O)COc2cccc(Cl)c2Cl)c(=O)n(-c2ccccc2)n1C	none
Cc1c(C(=O)NCC2CCCO2)oc2ccc3c(c12)C(=O)CC(C)(C)O3 (stereo not drawn)	Neddylation inh 37.4
CC(=O)Nc1ccc2nc(-c3ccccc3)cn2c1	Neddylation inh 43.8 | Neddyl conf inactive
CCN(CC)c1ccc(/C=N/NC(=O)Nc2ccccc2)cc1	none
CC(C)(C)Nc1c(C2CCNCC2)nc2c(OCc3ccccc3)cccn12	none (no result: PKA-R2B act, PKA-R1A act)
COc1ccc(/C=C/C(=O)NC(=S)NNC(=O)c2cc(OC)c(OC)c(OC)c2)cc1OC	none (no result: PKA-R2B act, PKA-R1A act)
COc1ccc(CC(=O)Nc2cccc(-c3cn4ccccc4n3)c2)cc1	none
COc1cc2oc(=O)cc(CN3CCCCC3)c2cc1Cl	Neddylation inh 40.7 (no result: PKA-R2B act, PKA-R1A act) | Neddyl conf inactive
COc1cc(C(=O)NN=Cc2ccc(N(C)C)cc2)cc(OC)c1OC	Neddylation inh 45.1 | Neddyl conf active
O=C(c1cc(N2CCCCC2)nc2ccccc12)N1CCOCC1	Neddylation inh 43.0 | Neddyl conf inactive
COc1ccc2oc(=O)c(C(=O)N3CCN(C(=O)c4ccco4)CC3)cc2c1	none (not shown: Neddylation inh)
Cc1cc(NS(=O)(=O)c2ccc(NS(=O)(=O)c3ccc(Br)cc3)cc2)no1	Neddylation inh 57.1 | Neddyl conf active
CCCOc1cccc(C2C(C(=O)c3cc4ccccc4o3)=C(O)C(=O)N2c2cc(C)on2)c1 (stereo not drawn)	Neddylation inh 44 | Neddyl conf inactive
N#Cc1nc(-c2ccco2)oc1N1CCc2ccccc2C1	Neddylation inh 45.3 | Neddyl conf inactive
COc1ccc(C(=O)CC(CC(=O)c2ccc(OC)cc2)C(=O)O)cc1	none
Cc1noc(C)c1COc1ccccc1C(=O)NCCOc1ccccc1	none
CC(NC(=O)Nc1ccccc1F)C(C)(C)C (stereo not drawn)	none
CCc1ccc(-c2ccc3nnc(SCC(N)=O)n3n2)cc1	Neddylation inh 44 | Neddyl conf inactive
O=C(N/N=C/c1ccc(-c2cccc(C(F)(F)F)c2)o1)c1ccccc1O	Neddylation inh 51 | Neddyl conf inactive
CCOc1ccc(OCCNC(=O)c2cc(C3CC3)nc3c2cnn3C(C)C)cc1	none
CN(C)c1ccc(/C=N/NC(=O)c2cccc(N3CCCC3=O)c2)cc1	Neddylation inh 41.6 | Neddyl conf inactive
N#CC1=C(N)Nc2nc3ccccc3n2C1c1ccc(Cl)cc1 (stereo not drawn)	Neddylation inh 43.2 | Neddyl conf inactive
CCC1Sc2ccc(S(=O)(=O)CCC(=O)Nc3ccc(OC(F)(F)F)cc3)cc2NC1=O (stereo not drawn)	none
O=C(COc1ccc2c3c(c(=O)oc2c1)CCCC3)N[C@@H](Cc1ccccc1)C(=O)O	Neddylation inh 45.4
CCc1nc2ccc(C(=O)NC3CCN(Cc4ccccc4)CC3)cn2c1N(C)Cc1cc2ccccc2s1	none (no result: PKA-R2B act, PKA-R1A act)
